The list is not random: actives were taken first. Their share in the collection is about 9%.
JMJD2A Tudor inh: qHTS Assay for Inhibitors of JMJD2A-Tudor Domain | Potency, µM (series often up to 114 µM), for the others: at the highest dose activity change, negative = inhibition, most hits filed as inhibitors | AID 504339, 2011 | AlphaScreen JMJD2A-Tudor / H3K4me3 peptide binding | 390,000 tested, 4.4% active; note: % is set by controls: 0 for no effect and ±100 for the full control effect; nearly all actives have a fitted effect of over 50% in size
HP1b chromo inh: HTS for Inhibitors of HP1-beta Chromodomain Interactions with Methylated Histone Tails; 390,000 tested, 0.56% active; AlphaScreen HP1-beta / biotin-H3K9me3 peptide binding; Chromobox protein homolog 1 (Homo sapiens), P83916; AID 540317, 2011; Potency, µM (top dose mostly 114 µM), inactives show at the top dose activity change, negative = inhibition, actives largely listed as inhibitors; note: nearly all actives have a fitted effect of over 70% in size
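HP1-beta protein (50 nM final) preincubated 30 min at room temperature with biotinylated H3(1-18)K9me3 peptide (50 nM) in PBS pH 7.4, 0.01% Tween-20, then compound added for 30 min. AlphaScreen streptavidin donor/nickel chelate acceptor beads (10 ug/mL final), 30 min dark, luminescence read.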
ALOX12 inh: Primary qHTS assay for inhibitors of human arachidonate 12S-lipoxygenase (ALOX12): Round 2. Polyunsaturated fatty acid lipoxygenase ALOX12 (Homo sapiens), P18054. purified 12hLO, xylenol orange hydroperoxide absorbance. Potency, µM (doses to about 108 µM), for inactives: at the highest dose activity change, negative = inhibition, actives largely listed as inhibitors. 580,000 tested, 1.1% active. AID 1671190, 2021; note: % is set by controls: 0 for no effect and ±100 for the full control effect
Target sequence (P18054 whole entry, looked up): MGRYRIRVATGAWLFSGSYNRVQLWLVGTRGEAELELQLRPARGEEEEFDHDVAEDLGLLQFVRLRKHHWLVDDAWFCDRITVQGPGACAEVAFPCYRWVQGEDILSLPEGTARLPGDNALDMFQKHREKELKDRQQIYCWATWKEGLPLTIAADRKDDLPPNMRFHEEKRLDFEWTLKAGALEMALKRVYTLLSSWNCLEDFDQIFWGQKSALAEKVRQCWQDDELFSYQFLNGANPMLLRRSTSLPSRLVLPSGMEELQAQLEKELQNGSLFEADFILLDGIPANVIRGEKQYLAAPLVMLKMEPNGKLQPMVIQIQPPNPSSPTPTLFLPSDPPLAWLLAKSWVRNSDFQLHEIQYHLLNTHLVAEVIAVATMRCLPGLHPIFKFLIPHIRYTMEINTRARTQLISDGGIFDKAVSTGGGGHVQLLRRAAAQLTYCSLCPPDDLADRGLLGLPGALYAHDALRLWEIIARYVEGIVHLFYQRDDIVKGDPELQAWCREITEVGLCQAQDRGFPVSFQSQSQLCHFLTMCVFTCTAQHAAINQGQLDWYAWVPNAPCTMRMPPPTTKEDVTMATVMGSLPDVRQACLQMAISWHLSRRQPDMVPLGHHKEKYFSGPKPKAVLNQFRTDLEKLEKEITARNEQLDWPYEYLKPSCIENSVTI
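Purified human 12hLO at 150 nM in 25 mM Hepes, 0.01% Triton X-100, pH 7.0, preincubated 15 min at room temperature with compound. Reaction started with 40 uM arachidonic acid, 30 min at room temperature. Hydroperoxide measured by Fe-xylenol orange, 573/405 nm absorbance ratio.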
PLK1 PBD block: qHTS for Inhibitors of PLK1-PDB (polo-like kinase 1 - polo-box domain): Primary Screen; Serine/threonine-protein kinase PLK1 (Homo sapiens), P53350; Plk1 PBD binding of FITC phosphopeptide, fluorescence polarization; Potency, µM, inactives show max response, negative = inhibition, hits mostly inhibitors; 360,000 tested, 2.8% active; note: series mostly up to about 57 µM; % is set by controls: 0 for no effect and ±100 for the full control effect; nearly all actives have a fitted effect of over 65% in size
G9a inh: qHTS Assay for Inhibitors of Histone Lysine Methyltransferase G9a. G9a H3K9 monomethylation, AlphaScreen, 2 h. Potency, µM (titrated, usually from 102 µM), inactives show at the highest dose activity, negative = inhibition, hits mostly inhibitors. 350,000 tested, 8.8% active. AID 504332, 2011; note: % is set by controls: 0 for no effect and ±100 for the full control effect; nearly all actives have a fitted effect of over 75% in size
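Signal arises when biotinylated H3K9 peptide, once monomethylated, bridges streptavidin donor and antibody-captured acceptor beads. Enzyme at 20 nM was preincubated 15 min with test compounds; peptide 500 nM and SAM 20 uM then reacted for 2 h.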
BAZ2B block: qHTS Assay for Inhibitors of BAZ2B. 360,000 tested, 4.4% active. Potency, µM (highest dose often 114 µM), inactives show at the top dose activity change, negative = inhibition, hits mostly inhibitors. AlphaScreen BAZ2B-H3K14Ac peptide displacement. AID 504333, 2011; note: % is set by controls: 0 for no effect and ±100 for the full control effect; nearly all actives have a fitted effect of over 60% in size
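Protein-peptide AlphaScreen: BAZ2B 50 nM, b-H3K14Ac 50 nM, 1x PBS pH 7.4 + 0.01% Tween-20. Preincubation 30 min RT; cpd 30 min RT (top 110 uM); beads 20 min RT, light-protected.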
The depositor's hits bear a star; ? = inconclusive; . = not tested or not shown; [ ] = dose if it differs, or a comment. Calls come from the whole dose curve; as a rule, active = well fitted curve in the direction sought with a large enough effect; inconclusive = small, poorly fitted or top-dose-only effect, or another doubt; inactive = no such curve, though single readings can be large; an effect the other way counts as inactive or inconclusive. Potency is the fitted concentration of half-maximal effect.

SMILES | JMJD2A Tudor inh | HP1b chromo inh | ALOX12 inh | PLK1 PBD block | G9a inh | BAZ2B block
CCC(C)[C@H]1CNCCN1CCc1cccc2ccccc12 (stereo not given in full) | 56.2µM* | -0.4% | -0.6% | -18.6% | 18.1%[2.33 µM] | ?
CN(C)C(CNc1ccc(C(F)(F)F)cn1)c1ccccc1 (stereo not given) | -15.9% | -0.6% | 0.4% | -8.9% | 20.2% | 0.4%
COc1cccc(Nc2nc(-c3ccc(O)cc3)cs2)c1 | ? | -9.4% | ? | -15.6% | 50.1µM* | ?
COc1ccc(C(=O)Cn2ccsc2=NC(C)=O)cc1 | -22.5% | 35.4% | -1.8% | -4.5% | -23.3% | -18.4%
COc1cccc(N2CCN(Cc3cccnc3)CC2)c1 | 3.16µM* | 56.2µM* | ? | 21.2% | 14.1µM* | 39.8µM*
O=S1(=O)C=CC(Nc2ccccc2)C1 (stereo not given) | -72.5%[57.1 µM] | ? | 1.1% | 26.7µM* | 23.5% | -0.4%[57.1 µM]
Cc1cccc(OCCc2noc(C3CCCN3C(=O)c3cn(C)cn3)n2)c1 (stereo not given) | . | . | 60.3% | . | . | .
CCCCc1ncc(-c2c(-c3ccccc3)ncn2CCCn2ccnc2)[nH]1 | . | . | 41.3% | . | . | .
COc1cc(C(N)=O)cc(Cl)c1OC | -8.6% | 14.0% | -10.9% | -7.3% | ? | -1.3%
CC(C)OC(=O)Nc1ccc2c(c1)N(C(=O)N1CCN(C)CC1)c1ccccc1CC2 | 0.891µM* | 44.7µM* | ? | -6.5% | ? | 39.8µM*
COC(=O)c1c(-c2cccs2)csc1NC(=O)c1cc(OC)cc(OC)c1 | -5.0% | 0.5% | -18.6% | . | 2.82µM* | -35.1%
CC1CCCN(CCOc2cccc(Oc3ccccc3)c2)C1 (stereo not given) | 22.4µM* | ? | ? | 5.1% | 8.91µM* | 56.2µM*
O=[N+]([O-])c1ccc(C2CCCC/C2=N/O)c([N+](=O)[O-])c1 (stereo not given) | -0.4% | 13.1% | 5.7% | -0.1% | -3.1% | -15.4%
CCCNC(=O)c1noc2c1CCc1cc(OC)ccc1-2 | -17.6%[11.4 µM] | 19.6% | -11.7% | 26.7µM* | 6.7% | 2.3%
Cc1ccc(NC(=O)CSc2nnc(-c3ccco3)c(-c3ccco3)n2)cc1 | 56.2µM* | ? | ? | 26.7µM* | ? | 31.6µM*
COc1cc(CNCc2ccco2)cc(OC)c1O | -6.2% | 34.7% | 9.2% | -7.5% | 70.8µM* | -4.4%
c1ccc2c(C[C@@H]3CNCCN3CCC34CC5CC(CC(C5)C3)C4)cccc2c1 | 39.8µM* | -3.7% | -3.4% | -15.5% | . | .
COc1ccc(-c2cc(C)no2)cc1S(=O)(=O)N1CC(C)Oc2ccccc21 (stereo not given) | -17.5% | 13.9% | -16.6% | . | -19.9%[59 µM] | ?
CCOc1[nH]c(/N=C/c2ccccc2)c(C#N)c1C#N | -17.0% | 6.4% | . | . | . | .
O=C(Nc1cccc(O)c1)C1CCCN1C(=O)OCc1ccccc1 (stereo not given) | -4.2% | 42.1% | 1.4% | -5.6% | 9.9%[59 µM] | -0.3%
C/C(N)=C(/C#N)C(=O)CSc1nc2cc(Cl)ccc2s1 | -19.0% | 10.4% | ? | ? | 14.1µM* | -9.7%
O=[N+]([O-])c1cc(Br)c2c(c1)CCN2 | . | . | -28.4% | 3.0% | . | .
Cc1ccc(-c2cc(C(=O)N3CCOCC3)c3ccccc3n2)c(C)c1 | . | . | 36.7% | . | . | .
C/C(=N\O)c1ccc2c(c1)OCCO2 | 3.6% | 37.4% | -2.2% | -9.8% | -3.7% | -25.5%
Cc1cc(C)c(S(=O)(=O)N2CCN(C(=O)N(C)C)CC2)c(C)c1 | 7.7% | 0.5% | -20.0% | 2.8% | . | ?
SMILES | JMJD2A Tudor inh | HP1b chromo inh | ALOX12 inh | PLK1 PBD block | G9a inh | BAZ2B block
CCOc1cc(N2CCOCC2)c(OCC)cc1NC(C)C(=O)N1CCC(C)CC1 (stereo not given) | ? | -5.3% | 35.5µM* | -11.4% | 39.8µM* | -4.5%
COc1ccc2nc(SCC(=O)c3c(C)[nH]c4ccccc34)nc(C)c2c1 | -13.4% | 11.9% | 0.0% | . | -38.1%[59 µM] | ?
O=S(=O)(Nc1nc2ccccc2nc1N1CCc2ccccc2C1)c1ccc(Cl)cc1 | 2.6% | 64.3% | 0.2% | 21.2µM* | ? | 3.5%
Cc1nc(SCCC(=O)O)c2ccccc2n1 | -6.1% | 17.7% | -3.1% | 1.7% | ? | 5.4%
Cc1ccc(OCc2ccc(-c3nc(C#N)c(NCc4cccnc4)o3)o2)cc1 | 20µM* | ? | -4.1% | . | 11.2µM* | 17.8µM*
Cc1cc(Nc2ccc(Br)cc2)c2c([N+](=O)[O-])ccc(C)c2n1 | . | . | -4.9% | . | . | .
Cc1ccc(S(=O)(=O)Nc2ccc(N3CCOCC3)cc2)cc1C | ? | -11.4% | 3.8% | -12.5% | 44.7µM* | -22.4%
Cc1ccc(S(=O)(=O)NNC(=O)NC23CC4CC(CC(C4)C2)C3)cc1 | -6.9% | 15.6% | ? | -5.2% | ? | 4.0%
CCC(CC)C(=O)Nc1sccc1C#N | . | . | -9.2% | . | . | .
S=C1NC2(CCCC2)Nc2ccccc21 | -13.0% | 48.9% | ? | -7.0% | 11.2µM* | ?
CN1CCN(/N=C/c2c3ccccc3c(Cl)c3ccccc23)CC1 | 39.8µM* | ? | ? | -3.6% | 35.5µM* | 20µM*
CCn1ccnc1CN(C)Cc1cn(-c2cccc(C)c2)nc1-c1cccc(F)c1 | 50.1µM* | ? | -25.1% | -15.3% | 11.2µM* | 35.5µM*
CC1(C)O[C@@H]2[C@H](O1)[C@@H](CO)O[C@H]2n1cnc2c(N)ncnc21 | 5.7% | 38.2% | 3.8% | 1.3% | 15.1%[2.33 µM] | 10.1%
Cc1ccc2cc(C)c3nnc(SCC(=O)N4CCCc5ccccc54)n3c2c1C | . | . | . | . | ? | -22.5%
COCCCNC(=S)N1CCN(S(C)(=O)=O)CC1 | -18.3% | 7.6% | -11.7% | -0.1% | 29.0%[59 µM] | 3.1%
Cc1ccc(S(=O)(=O)c2ccc(NN)cc2)cc1 | -34.0% | -21.4% | 3.3% | ? | 8.91µM* | -22.0%
COc1cc(OC)c(OC)cc1CNc1sc2c(c1C(=O)Nc1ccccc1OC)CCC2 | ? | 19.3% | -5.2% | . | 12.6µM* | -32.0%
CC(C)C(c1nnnn1Cc1cccs1)N1CCN(C(=O)c2ccco2)CC1 (stereo not given) | ? | -16.1% | ? | 18.9µM* | . | -8.4%

Screens from PubChem BioAssay.
